Screening results as filed in PubChem.
CHX counter: Cycloheximide Counterscreen for Small Molecule Inhibitors of Shiga Toxin. cell reporter, cycloheximide protein synthesis inhibition counterscreen. max response, %. 300,000 tested, 12% active. AID 2314, 2010; in the data active means max response mostly above about 13%, no sharp cut-off; inactive means mostly below about 14%; further: read at 38.3 µM for the half of the compounds with a filed dose; 0% is about no effect
Shiga toxin inh: A qHTS for Small Molecule Inhibitors of Shiga Toxin | Vero cells, Shiga toxin protein synthesis inhibition reporter | inhibition, % at 38.7 µM | 290,000 tested, 9.2% active | AID 2315, 2010; in the data active means inhibition mostly above about 28%, no sharp cut-off; inactive means mostly below about 43%; further: 0% is about no effect
NS1 function inh: qHTS Assay for Inhibitors of Influenza NS1 Protein Function; Potency, µM (titrated, usually from 46.1 µM), for inactives: at the top dose activity, positive = more growth; 270,000 tested, 0.4% active; AID 2326, 2010; calls by dose curve; further: potency means the concentration at half of the fitted maximal effect; actives are rising curves; nearly all actives have a fitted effect of over 50% in size
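Recovery from NS1-induced slow growth read by OD600 in budding yeast switched to galactose assay medium (pH 6.0, -URA) at 1:100 dilution. Compound 23 nl per well; the matching strain lacking NS1 serves as control.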
Pf growth 48h: Primary qHTS for delayed death inhibitors of the malarial parasite plastid, 48 hour incubation | Potency, µM (highest dose often 28.7 µM), inactives show at the highest dose activity change, negative = inhibition, actives largely listed as inhibitors | P. falciparum luciferase growth in erythrocytes, 48 h | 310,000 tested, 5.9% active; further: potency means the concentration at half of the fitted maximal effect; on the % scale 0 is the no-effect control and ±100 the full control effect
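Read-out is firefly luciferase luminescence from an integrated reporter in P. falciparum, so falling signal marks reduced parasite growth. Infected erythrocytes were at 2% hematocrit and 0.1% parasitemia (final) in Albumax-supplemented RPMI 1640.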
Sm TGR inh: qHTS Assay for the Inhibitors of Schistosoma Mansoni Peroxiredoxins; AID 485364, 2010; 360,000 tested, 3% active; purified TGR, DTNB reduction, TNB absorbance 405 nm; Potency, µM (highest dose often 114 µM), without a hit: top-dose activity change, negative = inhibition, most hits filed as inhibitors; further: potency means the concentration at half of the fitted maximal effect; on the % scale 0 is the no-effect control and ±100 the full control effect; nearly all actives have a fitted effect of over 60% in size
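First, TGR (20 nM dispensed) and NADPH were mixed with compound. Second, a 15 min room-temperature incubation followed. Third, further NADPH and then DTNB were added to start the reaction. Finally, TNB absorbance was monitored kinetically.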
Pf growth 96h: Primary qHTS for delayed death inhibitors of the malarial parasite plastid, 96 hour incubation. Potency, µM (series often up to 28.7 µM), inactives show at the top dose activity change, negative = inhibition, most hits filed as inhibitors. AID 504834, 2011. P. falciparum luciferase reporter growth, 96 h. 320,000 tested, 6.9% active; further: potency means the concentration at half of the fitted maximal effect; on the % scale 0 is the no-effect control and ±100 the full control effect
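P. falciparum expressing integrated firefly luciferase, in erythrocytes at 2% hematocrit, 0.05% parasitemia, incubated with compounds 96 h at 37 C, 5% CO2. Growth inhibition read as loss of luminescence; two-generation exposure targets delayed-death apicoplast inhibitors.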
Active calls of the source: *; i = inactive; ? = inconclusive; . = no result shown; [ ] = dose if it differs, or a comment. The list is not random: actives were taken first. Their share in the collection is about 21%. Unless noted, the call rests on the fitted dose curve; in most records, active means well fitted curve in the direction sought with a large enough effect; inconclusive means small, poorly fitted or top-dose-only effect, or another doubt; inactive means no such curve, though single readings can be large; an effect the other way counts as inactive or inconclusive.

SMILES | CHX counter | Shiga toxin inh | NS1 function inh | Pf growth 48h | Sm TGR inh | Pf growth 96h
COc1cc(OC)c2ccc(=O)oc2c1C(CCN1CCCCC1)c1ccc(N(C)C)cc1 (centres undefined) | 7.2 | 2.0 | -9.6% | ? | -21.7% | ?
Cc1ccn2c(c1)nc(=O)c1cc(S(=O)(=O)N3CCCCC3)c(Cl)cc12 | . | . | . | . | -0.6% | .
Cc1ccc(/C=C2/C(=O)c3ccc(C(=O)O)cc3C2=O)o1 | -1.3 | -9.1 | 0.5% | 28.1% | 5.01µM* | 8.28µM*
Fc1ccc(N/N=C/c2ccc(N3CCOCC3)cc2)c(F)c1 | 34.0* | 75.1* | -0.2% | 73.1% | ? | 90.6%
CC(C)N1C(=O)/C(=C/C=C/c2ccco2)C(=O)N(Cc2ccco2)C1=O | 14.5 | 18.1 | 12.3% | 0.0% | 3.55µM* | 3.8%
Cc1cc2oc(=O)cc(CN3CCOCC3)c2cc1Cl | -2.2 | -11.2 | 4.6% | 8.7% | 5.2% | 1.8%
CCCCOc1ccc(-c2nn(-c3ccccc3)cc2C2NC(=O)NC(C)=C2C(=O)OCC)cc1 (centres undefined) | . | . | . | . | 10.7% | .
CCOc1ccccc1NC(=S)NC(=O)C1CCCCC1 | -4.6 | 11.7 | 0.0% | ? | 8.91µM* | ?
COc1cc2c(cc1OC)-c1cc(Nc3ccc(N(C)C)cc3)nc(=O)n1CC2 | -2.5 | 1.4 | -4.3% | ? | -12.3% | ?
O=C(CSc1cccc2cccc(Cl)c12)NCc1cccs1 | 0.6 | 12.4 | -8.4% | -10.7% | 4.6% | -14.6%
O=C(Nc1ccccc1F)Nc1ccccc1Br | 25.4* | 68.5* | -3.2% | 43.0% | . | -19.1%
Cc1ccc2c(c1)c1c(c(=O)n(-c3ccccc3)c(=O)n1CC(=O)c1ccc(F)cc1)n2C | . | . | . | . | 2.1% | .
C=CCNc1ncnc2c1cnn2-c1ccc(Cl)cc1 | 33.2* | 51.8* | -4.2% | 184.2% | -15.4% | 430.4%
Cn1nc(C(=O)OCc2ccccc2F)c2ccccc2c1=O | 11.9 | 34.7* | . | 20.7% | 0.2% | 36.2%
Cc1cc2oc(=O)cc(CN3CCN(Cc4ccccc4)CC3)c2cc1O | 12.8 | -3.7 | 4.8% | 9.28µM* | -19.3% | ?
Cc1occc1-c1nnc(SCC(=O)NCc2cccs2)n1CC1CCCO1 (centres undefined) | 3.0 | 3.0 | 3.9% | ? | -4.1% | 5.22µM*
COc1ccccc1NC(=O)c1cc(S(=O)(=O)NCc2ccccc2)ccc1F | -1.0 | -7.2 | . | ? | -1.4% | 5.22µM*
CCCOc1cccc(-c2nn(-c3ccccc3)cc2/C=C(\C#N)C(=O)NCCCn2ccnc2)c1 | -3.8 | -2.3 | 17.8% | 2.08µM* | 6.6% | 10.4µM*
Cc1ccc(Cl)c2c1NC(=O)C2(O)CC(=O)c1ccc(F)cc1 (centres undefined) | -3.1 | -17.1 | 3.0% | -2.1% | 1.6% | 18.4%
Cc1ccc(S(=O)(=O)Nc2c(C)nc3nc(C)[nH]n3c2=O)cc1 | -2.9 | -14.2 | -9.9% | 15.6% | -4.8% | ?
CCN(CC)S(=O)(=O)c1ccc(/C(O)=C(\C#N)c2nc3ccccc3n2C)cc1 | -2.5 | -18.2 | -23.7% | ? | -35.2% | 0.262µM*
Cn1cnc([N+](=O)[O-])c1Sc1nc2ccccc2[nH]1 | 0.3 | -5.1 | 7.5% | ? | 1.41µM* | ?
CCc1ccc(NC(=O)c2cc3c([nH]c2=O)CC(C)(C)CC3=O)cc1 | . | . | . | . | 1.8% | .
CCOC(=O)c1c(NC(=O)c2cc(-c3cccc(Cl)c3)on2)sc(C(C)=O)c1C | . | . | . | . | 0.4% | .
Cc1cccc(NC(=O)c2cc(S(=O)(=O)N3CCc4ccccc43)ccc2F)c1C | . | . | . | . | 7.6% | .
SMILES | CHX counter | Shiga toxin inh | NS1 function inh | Pf growth 48h | Sm TGR inh | Pf growth 96h
CC(C)(C)NC(=O)CSc1nc(Cc2ccccc2)nc2ccccc12 | -5.0 | -0.6 | -21.6% | -16.7% | -14.6% | 13.1µM*
S=c1[nH]c2ccc3ccccc3c2[nH]1 | 18.7 | 59.7 | -63.1% | 21.1% | . | ?
COc1cccc(N2C(=O)NC(=O)/C(=C/c3ccc([N+](=O)[O-])s3)C2=O)c1 | -1.8 | 14.7 | -1.1% | 87.9% | 7.94µM* | 61.4%
C=CCn1c(SCC(C)=O)nc2scc(-c3ccco3)c2c1=O | 0.9 | 2.9 | 11.0% | -19.5% | 2.82µM* | -3.0%
CCOC(=O)NC(c1ccc(C(C)C)cc1)C(Cl)(Cl)Cl (centres undefined) | -3.5 | 1.3 | -24.5% | ? | -15.9% | ?
Cc1cc(NC(=O)c2ccc(F)cc2)no1 | 33.2* | 91.0* | 7.8% | 73.5% | -6.3% | 4.8%
Cc1ccc(C(C(=O)NCc2ccco2)N(C(=O)CNC(=O)c2cccs2)c2ccc(C)cc2C)cc1 (centres undefined) | 15.8* | 67.7* | 28.2% | ? | 10.8% | ?
O=C(COc1ccc(F)cc1)Nc1nc(-c2ccccn2)cs1 | . | . | . | ? | -29.0% | ?
NCC1CC2c3ccccc3C1c1ccccc12 (centres undefined) | -5.4 | -4.1 | 5.8% | -3.6% | 17.5% | 0.2%
CC1=C(C#N)C(NC(=O)c2ccc(Cl)cc2)(C(F)(F)F)C(=O)N1 (centres undefined) | -0.4 | -7.2 | 11.5% | -10.7% | 4.5% | 7.3%
COc1ccc(-c2noc(-c3ccccc3C(=O)N3CCOCC3)n2)cc1 | -2.1 | -7.8 | -11.8% | -4.8% | 2.1% | .
CCCSc1nsc(NC(=O)CCC)n1 | 36.6* | 104.4* | . | i | -4.6% | 3.7µM*
CC1(C)Cc2c(C#N)c(N3CCN(C(=O)c4ccccc4)CC3)nc(Cc3ccccc3)c2CO1 | -1.5 | -9.0 | -1.0% | ? | -1.4% | .
CCS(=O)(=O)c1ncc(N(Cc2ccccc2)Cc2ccco2)c(C(=O)Nc2ccc(C)c(C)c2)n1 | . | . | . | . | -8.3% | .
O=C(NNC(=S)NC(=O)c1ccccc1)c1cccc([N+](=O)[O-])c1 | 15.2 | 5.6 | -80.1% | . | -20.4% | -27.2%
COc1cccc(/C=C2\Oc3cc(OCC(=O)N4CCC[C@H]4C(=O)O)ccc3C2=O)c1 | -2.4 | 14.6 | ? | 25.7% | -3.2% | 0.0%
Cc1ccc(Sc2ccc(CN3CCCC3)cc2[N+](=O)[O-])cc1 | -1.8 | -4.7 | 3.8% | 4.1% | 13.3% | ?
Cn1c(=O)c2c(-c3ccc(Br)cc3)n(CCc3ccccc3)cc2n(C)c1=O | . | . | . | . | -16.2% | .
COc1ccc(C(=O)NCC(c2ccc3c(c2)OCO3)N2CCN(c3ccc(OC)cc3)CC2)cc1 (centres undefined) | . | . | . | ? | -7.8% | 2.62µM*
COc1ccc(CCNCc2cccc(C(F)(F)F)c2)cc1OC | 1.1 | -10.4 | . | -16.1% | 0.8% | 39.2%
Cc1ccsc1/C=C(\C#N)C(=O)NCc1cccnc1 | -1.3 | -10.8 | 0.1% | 10.9% | -2.0% | 38.6%
